# Experimental data as given in article PMC5540273 (PLoS ONE, 2017).
# Like-named read-outs stand apart in the source and are kept apart here.
# Legend:
# [1] = system: JAK1(JH2domain-pseudokinase); settings: concentration: 1 μM, replicates: in singlicate; n = 1
# [2] = system: JAK2(JH1domain-catalytic); settings: concentration: 1 μM, replicates: in singlicate; n = 1
# [3] = system: JAK3(JH1domain-catalytic); settings: concentration: 1 μM, replicates: in singlicate; n = 1
# JNK1 = system: T1, JNK1; settings: concentration: 1 μM, replicates: in singlicate; n = 1
# T1 construct: gene MAPK8
# JNK2 = system: T2, JNK2; settings: concentration: 1 μM, replicates: in singlicate; n = 1
# T2 construct: gene MAPK9
# JNK3 = system: T3, JNK3; settings: concentration: 1 μM, replicates: in singlicate; n = 1
# T3 construct: gene MAPK10
# KIT-autoinhibited = settings: concentration: 1 μM, replicates: in singlicate; n = 1
# KIT = settings: concentration: 1 μM, replicates: in singlicate; n = 1
# LATS1 = settings: n = 1
# LATS2 = settings: concentration: 1 μM, replicates: in singlicate; n = 1
# LCK = settings: concentration: 1 μM, replicates: in singlicate; n = 1
# LIMK1 = settings: concentration: 1 μM, replicates: in singlicate; n = 1
# LIMK2 = settings: concentration: 1 μM, replicates: in singlicate; n = 1
# LKB1 = system: T4, LKB1; settings: concentration: 1 μM, replicates: in singlicate; n = 1
# T4 construct: gene STK11
# LOK = system: T5, LOK; settings: concentration: 1 μM, replicates: in singlicate; n = 1
# T5 construct: gene STK10
# LRRK2 = settings: concentration: 1 μM, replicates: in singlicate; n = 1
# LTK = settings: concentration: 1 μM, replicates: in singlicate; n = 1
# LYN = settings: concentration: 1 μM, replicates: in singlicate; n = 1
# LZK = system: T6, LZK; settings: concentration: 1 μM, replicates: in singlicate; n = 1
# T6 construct: gene MAP3K13
# MAK = settings: concentration: 1 μM, replicates: in singlicate; n = 1
# [4] = concentration: 1 μM, replicates: in singlicate
# 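Also: KINOMEscan kinase panel screen.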
smiles,measurement,setting,value
CNC(=O)c1ccccc1Nc1nc(Nc2ccc(N3CCOCC3)cc2)ncc1Cl.Cl [GSK1576028],%Inh,[1],99.9%
same,%Inh,[2],99%
same,%Inh,[3],100%
same,%Inh,JNK1,100%
same,%Inh,JNK2,100%
same,%Inh,JNK3,100%
same,%Inh,KIT-autoinhibited,10%
same,%Inh,KIT,92.4%
same,%Inh,LATS1; [4],32%
same,%Inh,LATS2,92.1%
same,%Inh,LCK,99.6%
same,%Inh,LIMK1,46%
same,%Inh,LIMK2,30%
same,%Inh,LKB1,51%
same,%Inh,LOK,96.4%
same,%Inh,LRRK2,92.7%
same,%Inh,LTK,100%
same,%Inh,LYN,92.6%
same,%Inh,LZK,89%
same,%Inh,MAK,11%
Cc1cccc(Nc2nc(N[C@H]3CCNC3)ncc2C(N)=O)c1.Cl [GSK2197149],%Inh,[1],88%
same,%Inh,[2],58%
same,%Inh,[3],3%
same,%Inh,JNK1,67%
same,%Inh,JNK2,29%
same,%Inh,JNK3,34%
same,%Inh,KIT-autoinhibited,0%
same,%Inh,KIT,94.9%
same,%Inh,LATS1; [4],0%
same,%Inh,LATS2,0%
same,%Inh,LCK,40%
same,%Inh,LIMK1,0%
same,%Inh,LIMK2,0%
same,%Inh,LKB1,8%
same,%Inh,LOK,0%
same,%Inh,LRRK2,56%
same,%Inh,LTK,0%
same,%Inh,LYN,26%
same,%Inh,LZK,0%
same,%Inh,MAK,11%
CCn1c(-c2nonc2N)nc2c(C#CC(C)(C)O)ncc(OCCCCN)c21.O=C(O)C(F)(F)F.O=C(O)C(F)(F)F [GSK507274],%Inh,[1],0%
same,%Inh,[2],60%
same,%Inh,[3],0%
same,%Inh,JNK1,25%
same,%Inh,JNK2,10%
same,%Inh,JNK3,11%
same,%Inh,KIT-autoinhibited,0%
same,%Inh,KIT,17%
same,%Inh,LATS1; 1 µM,0%
same,%Inh,LATS2,89%
same,%Inh,LCK,0%
same,%Inh,LIMK1,0%
same,%Inh,LIMK2,0%
same,%Inh,LKB1,0%
same,%Inh,LOK,0%
same,%Inh,LRRK2,45%
same,%Inh,LTK,0%
same,%Inh,LYN,0%
same,%Inh,LZK,0%
same,%Inh,MAK,88%
CCS(=O)(=O)c1ccc(OC)c(Nc2nccc(-c3c(-c4cccc(NC(=O)c5c(F)cccc5F)c4)nn4ncccc34)n2)c1 [GSK326180],%Inh,[1],0%
same,%Inh,[2],0%
same,%Inh,[3],0%
same,%Inh,JNK1,32%
same,%Inh,JNK2,68%
same,%Inh,JNK3,46%
same,%Inh,KIT-autoinhibited,0%
same,%Inh,KIT,32%
same,%Inh,LATS1; [4],0%
same,%Inh,LATS2,2%
same,%Inh,LCK,56%
same,%Inh,LIMK1,23%
same,%Inh,LIMK2,3%
same,%Inh,LKB1,0%
same,%Inh,LOK,92.1%
same,%Inh,LRRK2,0%
same,%Inh,LTK,19%
same,%Inh,LYN,30%
same,%Inh,LZK,0%
same,%Inh,MAK,15%
COc1cccc(-c2ccc3c(NC(=O)C4CC4)n[nH]c3n2)c1 [SB-710903],%Inh,[1],0%
same,%Inh,[2],17%
same,%Inh,[3],0%
same,%Inh,JNK1,29%
same,%Inh,JNK2,14%
same,%Inh,JNK3,5%
same,%Inh,KIT-autoinhibited,0%
same,%Inh,KIT,15%
same,%Inh,LATS1; [4],9%
same,%Inh,LATS2,10%
same,%Inh,LCK,23%
same,%Inh,LIMK1,14%
same,%Inh,LIMK2,55%
same,%Inh,LKB1,0%
same,%Inh,LOK,0%
same,%Inh,LRRK2,0%
same,%Inh,LTK,0%
same,%Inh,LYN,1%
same,%Inh,LZK,47%
same,%Inh,MAK,24%
O=C(O)C(F)(F)F.O=C(O)C(F)(F)F.O=c1[nH]ccc2nc(N[C@@H]3CCCNC3)nc(Nc3ccc(S(=O)(=O)N4CCOCC4)cc3)c12 [GSK2177277],%Inh,[1],82%
same,%Inh,[2],98.7%
same,%Inh,[3],99.3%
same,%Inh,JNK1,99.4%
same,%Inh,JNK2,93.4%
same,%Inh,JNK3,98.6%
same,%Inh,KIT-autoinhibited,70%
same,%Inh,KIT,99.8%
same,%Inh,LATS1; [4],92.6%
same,%Inh,LATS2,96.9%
same,%Inh,LCK,78%
same,%Inh,LIMK1,0%
same,%Inh,LIMK2,0%
same,%Inh,LKB1,92.1%
same,%Inh,LOK,78%
same,%Inh,LRRK2,88%
same,%Inh,LTK,79%
same,%Inh,LYN,73%
same,%Inh,LZK,59%
same,%Inh,MAK,0%
COc1cc(Nc2nccc(N3CCC(NC(=O)Nc4cccc(C(C)=O)c4)C3)n2)cc(OC)c1OC (centres unmarked) [GSK1379753],%Inh,[1],11%
same,%Inh,[2],91.4%
same,%Inh,[3],0%
same,%Inh,JNK1,41%
same,%Inh,JNK2,29%
same,%Inh,JNK3,49%
same,%Inh,KIT-autoinhibited,0%
same,%Inh,KIT,86%
same,%Inh,LATS1; [4],0%
same,%Inh,LATS2,0%
same,%Inh,LCK,15%
same,%Inh,LIMK1,51%
same,%Inh,LIMK2,43%
same,%Inh,LKB1,0%
same,%Inh,LOK,20%
same,%Inh,LRRK2,0%
same,%Inh,LTK,100%
same,%Inh,LYN,60%
same,%Inh,LZK,0%
same,%Inh,MAK,30%
CCc1ccc(-c2ccc3c(c2)-c2c(cnn2C)S(=O)(=O)N3C)cc1,%Inh,[1],5%
same,%Inh,[2],2%
same,%Inh,[3],5%
same,%Inh,JNK1,0%
same,%Inh,JNK2,0%
same,%Inh,JNK3,0%
same,%Inh,KIT-autoinhibited,0%
same,%Inh,KIT,2%
same,%Inh,LATS1; [4],0%
same,%Inh,LATS2,0%
same,%Inh,LCK,0%
same,%Inh,LIMK1,0%
same,%Inh,LIMK2,0%
same,%Inh,LKB1,29%
same,%Inh,LOK,16%
same,%Inh,LRRK2,1%
same,%Inh,LTK,3%
same,%Inh,LYN,0%
same,%Inh,LZK,14%
same,%Inh,MAK,14%
Cc1occc1-c1ncc(OC[C@@H](N)Cc2c[nH]c3ccccc23)cc1-c1ccc2[nH]nc(C)c2c1.O=C(O)C(F)(F)F [GSK682037],%Inh,[1],0%
same,%Inh,[2],5%
same,%Inh,[3],0%
same,%Inh,JNK1,24%
same,%Inh,JNK2,55%
same,%Inh,JNK3,12%
same,%Inh,KIT-autoinhibited,0%
same,%Inh,KIT,21%
same,%Inh,LATS1; [4],93.9%
same,%Inh,LATS2,94.8%
same,%Inh,LCK,98.2%
same,%Inh,LIMK1,0%
same,%Inh,LIMK2,0%
same,%Inh,LKB1,0%
same,%Inh,LOK,85%
same,%Inh,LRRK2,23%
same,%Inh,LTK,42%
same,%Inh,LYN,39%
same,%Inh,LZK,0%
same,%Inh,MAK,3%
Cl.c1ccc(-c2ccc3c(Nc4ccc5[nH]ncc5c4)ccnc3c2)nc1 [GW440137],%Inh,[1],0%
same,%Inh,[2],36%
same,%Inh,[3],0%
same,%Inh,JNK1,9%
same,%Inh,JNK2,27%
same,%Inh,JNK3,15%
same,%Inh,KIT-autoinhibited,0%
same,%Inh,KIT,94.4%
same,%Inh,LATS1; [4],0%
same,%Inh,LATS2,3%
same,%Inh,LCK,42%
same,%Inh,LIMK1,9%
same,%Inh,LIMK2,23%
same,%Inh,LKB1,0%
same,%Inh,LOK,2%
same,%Inh,LRRK2,0%
same,%Inh,LTK,18%
same,%Inh,LYN,31%
same,%Inh,LZK,1%
same,%Inh,MAK,21%
